Compounds with a hit are over-represented: about 4.3% of the library has one in this group of screens.
MITF TRPM1 HTS: increases MITF-driven TRPM1 promoter luciferase signal; 0.75% of 300,000 active; AID 588334; activation, % at 12.5 µM; SK-MEL-5 TRPM1-promoter luciferase, 24 h; % of positive control, neutral wells = 0;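 active means mean activation of at least 80% with every replicate also reaching 80%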;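 further: 0% = neutral control wells and 100% = parthenolide positive control wells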
MLL AF4-AF9 inh: blocks AF4 peptide binding to human AF9; P42568; AlphaScreen, biotin-AF4 peptide binding to FLAG-AF9; inhibition, % at 10 µM; 0.47% of 350,000 active; AID 651704;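 active means every replicate reaching a set inhibition limit, whatever the replicate mean, cut at about 25% in these data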;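 further: 0% = plate neutral control median and 100% = total signal loss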
Target sequence (P42568 whole entry, looked up): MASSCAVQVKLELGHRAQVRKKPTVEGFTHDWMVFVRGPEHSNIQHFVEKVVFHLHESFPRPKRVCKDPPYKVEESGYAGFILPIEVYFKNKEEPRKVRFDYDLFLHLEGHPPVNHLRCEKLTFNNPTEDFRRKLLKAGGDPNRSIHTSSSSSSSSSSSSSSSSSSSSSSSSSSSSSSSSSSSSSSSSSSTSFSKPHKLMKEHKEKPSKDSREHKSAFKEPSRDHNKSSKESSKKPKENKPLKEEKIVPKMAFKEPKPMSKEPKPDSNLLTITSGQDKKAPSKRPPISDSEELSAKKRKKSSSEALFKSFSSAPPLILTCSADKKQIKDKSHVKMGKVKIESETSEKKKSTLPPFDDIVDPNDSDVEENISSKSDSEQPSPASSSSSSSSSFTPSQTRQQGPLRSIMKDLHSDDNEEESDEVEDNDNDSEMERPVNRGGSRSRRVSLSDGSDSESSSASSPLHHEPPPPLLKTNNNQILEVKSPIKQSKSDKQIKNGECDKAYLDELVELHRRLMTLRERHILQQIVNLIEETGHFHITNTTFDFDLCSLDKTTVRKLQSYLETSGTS
FGF22 binding: FGF22 (human) thermal shift binding | recombinant FGF22 thermal shift, SYPRO orange fluorescence; percent of sucrose octasulfate shift, DMSO zero | 1.5% of 340,000 active | activity (Tm shift, normalised), % at 9.99 µM;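 active means mean Tm shift, scaled 0 neutral to 100 positive control, at about 1.3% or above, every replicate too, limit read from the data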
Wnt act: activators of Wnt/beta-catenin signaling; Wnt/beta-catenin reporter cell assay, activator, plate reader; activation, % at 9.35 µM; 1.2% of 300,000 active; AID 743398; in the data active means activation above about 30%, passing the limit was not always enough;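 further: 0% = neutral control wells and 100% = positive control wells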
SMARCA2 act: increases SMARCA2 function in MMTV reporter cells. activation, % at 9.1 µM. 1% of 370,000 active. MG213 cells, MMTV-luciferase reporter, dexamethasone, overnight; in the data active means activation above about 7.8%;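 further: 0% = vehicle wells and 100% = reference activator wells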
esBAF inh: inhibitors of esBAF chromatin remodeling in mouse ES cells; reporter increase, % at 12.5 µM; Bmi1-luciferase knock-in reporter, 24 h; 100% = twice the neutral-well signal; 2% of 350,000 active; in the data active means activation above about 40%;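 further: 0% = median of the plate's neutral control wells and 100% = double that signal; a rise in the Bmi1 reporter signal indicates esBAF inhibition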
Active calls of the source: *.

How did CCCC(=O)Nc1ccc(NC(=O)c2cc3ccccc3o2)c(OC)c1 do in these assays?
MITF TRPM1 HTS: 64; MLL AF4-AF9 inh: -1; FGF22 binding: 0; Wnt act: 2; SMARCA2 act: 5; esBAF inh: 53*

How did CC(=O)c1nn(-c2cccc(Br)c2)cc1C(=O)c1ccccc1 do in these assays?
SMARCA2 act: -2; esBAF inh: 3

Results for CCCc1ccc2oc(C(=O)N3CCC[C@H]3CO)c(C)c2c1 ?
MITF TRPM1 HTS: 69; MLL AF4-AF9 inh: 5; FGF22 binding: 0; Wnt act: 20; SMARCA2 act: 2; esBAF inh: 57*

How did C[C@@H]1CN([C@@H](C)CO)S(=O)(=O)c2ccc(C3=CCCC3)cc2O[C@@H]1CN(C)C(=O)c1ccncc1 do in these assays?
MLL AF4-AF9 inh: -2; FGF22 binding: 0; esBAF inh: -4

Results for CN(C)CC/C=C1/c2cc(F)ccc2Sc2ccc(Cl)cc21 ?
MLL AF4-AF9 inh: 37*; FGF22 binding: 0; Wnt act: 5; SMARCA2 act: -2; esBAF inh: -10

Results for Cn1cc(/C=C2/SC(=O)N(c3ccccc3)C2=O)c2ccccc21 ?
MITF TRPM1 HTS: 48; Wnt act: -2; SMARCA2 act: -1

What do the screens show for `CN1C(=O)c2cc(NC(=O)c3ccc(C(F)(F)F)cc3)ccc2OC[C@@H]2O[C@@H](CC(=O)NC3Cc4ccccc4C3)CC[C@H]21`?
MLL AF4-AF9 inh: 1; FGF22 binding: 0; esBAF inh: -6

What do the screens show for `CCC(=O)N1[C@@H](CO)[C@@H]2c3ccccc3N(C(=O)c3ccc4c(c3)OCO4)C[C@@H]21`?
MLL AF4-AF9 inh: -3; FGF22 binding: 1; esBAF inh: -3

What do the screens show for `CCc1nc(Sc2nnnn2-c2ccccc2)c2c3c(sc2n1)CCCC3`?
MITF TRPM1 HTS: -2; MLL AF4-AF9 inh: 47*; FGF22 binding: 0; Wnt act: -5; SMARCA2 act: -1

Results for CCCC1CCC2(CCC(=O)N2CCC#N)CC1 (stereo unspecified) ?
SMARCA2 act: -3

What do the screens show for `COc1ccc(CCNC(=O)CSc2nc3ccsc3c(=O)n2Cc2ccccn2)cc1OC`?
MLL AF4-AF9 inh: -7; FGF22 binding: 0; Wnt act: 3; SMARCA2 act: -2; esBAF inh: 43*

What do the screens show for `COC(=O)[C@]12C[C@H](CC(=O)N3CCCC3)C(=O)N(Cc3ccccc3)C1=C[C@H](C(C)(C)C)O[C@@H]2C`?
MLL AF4-AF9 inh: 2; FGF22 binding: 0; Wnt act: -3; SMARCA2 act: -4

How did O=c1oc2cc(OCc3c(F)c(F)c(F)c(F)c3F)ccc2cc1-c1ccccn1 do in these assays?
MITF TRPM1 HTS: -17; MLL AF4-AF9 inh: 1; FGF22 binding: 0; Wnt act: 1; SMARCA2 act: -1

What do the screens show for `c1ccc(C2=NN(c3ccccc3)CC2)cc1`?
MITF TRPM1 HTS: 88*; MLL AF4-AF9 inh: 3; FGF22 binding: 0; Wnt act: 50*; SMARCA2 act: 5; esBAF inh: 46*

What do the screens show for `CCC(=O)Nc1ccc(N2CCCCC2)cc1`?
MITF TRPM1 HTS: 12; SMARCA2 act: 2; esBAF inh: 20

Results for O=C(Nc1ccc(Cl)cc1)Nc1nnc(Cc2ccc([N+](=O)[O-])cc2)s1 ?
MITF TRPM1 HTS: -3; MLL AF4-AF9 inh: 1; FGF22 binding: 0; Wnt act: 48*; SMARCA2 act: 0

What do the screens show for `CN(C)CCCNC(=O)C[C@@H]1CC[C@H]2[C@@H](COC[C@H](O)CN2S(=O)(=O)c2ccc(F)cc2)O1`?
MLL AF4-AF9 inh: -2; FGF22 binding: 0; esBAF inh: 0

Results for CC(C)NC(=O)N[C@H]1CC[C@@H](CC(=O)NCCCN(C)C)O[C@@H]1CO ?
MLL AF4-AF9 inh: -2; FGF22 binding: 0; esBAF inh: 2

How did CCC[C@@H](CN1CCC[C@H]1CN1C(N)=NC[C@H]1CC(C)C)N1C[C@@H](Cc2ccccc2)N(CCc2ccc(Cl)c(Cl)c2)C1=N do in these assays?
MITF TRPM1 HTS: 12; MLL AF4-AF9 inh: 33*; FGF22 binding: 0; Wnt act: -2; SMARCA2 act: -6; esBAF inh: -5

How did N#Cc1ccc(NC(=O)c2cccs2)nc1 do in these assays?
MITF TRPM1 HTS: 86*; MLL AF4-AF9 inh: 0; FGF22 binding: 0; Wnt act: 6; SMARCA2 act: 3; esBAF inh: inconclusive

How did CC(c1nc2ccccc2[nH]1)n1c(=O)c(-c2cccs2)nc2ccccc21 (stereo unspecified) do in these assays?
MLL AF4-AF9 inh: -3; FGF22 binding: 0; Wnt act: -4; SMARCA2 act: -8

Results for C[C@H](CO)N1C[C@H](C)[C@H](CN(C)S(C)(=O)=O)OCCCC[C@H](C)Oc2ccc(NS(=O)(=O)c3ccc(Cl)cc3)cc2C1=O ?
MLL AF4-AF9 inh: -1; FGF22 binding: 0; esBAF inh: -5

What do the screens show for `CC(C)NC(=O)C1C(c2ccc(C(F)(F)F)cc2)=Nc2ccccc2N1C(=O)c1ccccc1` (stereo unspecified)?
MLL AF4-AF9 inh: 5; FGF22 binding: 41; Wnt act: 45*; SMARCA2 act: -2

Results for C[C@@H]1CCCCO[C@H](CN(C)C(=O)Cc2ccccc2)[C@@H](C)CN([C@@H](C)CO)C(=O)c2cc(NS(=O)(=O)c3cn(C)cn3)ccc2O1 ?
MLL AF4-AF9 inh: -2; FGF22 binding: 0; esBAF inh: -1

Results for C[C@@H]1CN([C@H](C)CO)C(=O)c2cc(NC(=O)Nc3ccccc3)ccc2O[C@@H]1CN(C)Cc1ccc2c(c1)OCO2 ?
MLL AF4-AF9 inh: 7; FGF22 binding: 0; esBAF inh: 3

How did C[C@@H]1CCCCO[C@H](CN(C)Cc2ccc(C(=O)O)cc2)[C@@H](C)CN([C@H](C)CO)C(=O)c2cc(NC(=O)Nc3ccccc3)ccc2O1 do in these assays?
MLL AF4-AF9 inh: -12; FGF22 binding: 1; esBAF inh: -6

How did O=C(Nc1nc2c(F)cc(F)cc2s1)c1ccc([N+](=O)[O-])o1 do in these assays?
MLL AF4-AF9 inh: 4; FGF22 binding: 0; Wnt act: 3; SMARCA2 act: 0; esBAF inh: 57*

Results for Cc1cc(C)n(-c2ccc(C(=O)NC(C)C)cc2)n1 ?
MITF TRPM1 HTS: 6; MLL AF4-AF9 inh: -5; FGF22 binding: 0; Wnt act: 0; esBAF inh: 9

Results for O=[N+]([O-])c1ccc(NN=Cc2ccc3c(c2)OCO3)nc1 ?
MITF TRPM1 HTS: 78; MLL AF4-AF9 inh: 4; FGF22 binding: 0; Wnt act: -3; SMARCA2 act: 4; esBAF inh: 93*

How did O=C(CN1CCN(S(=O)(=O)c2ccccc2[N+](=O)[O-])CC1)NC(=O)NCc1ccco1 do in these assays?
MITF TRPM1 HTS: -3; MLL AF4-AF9 inh: 2; FGF22 binding: 43*; Wnt act: 3; SMARCA2 act: -1

Results for O=c1[nH]c(CSc2nc3ccccc3s2)nc2cc(Cl)ccc12 ?
MLL AF4-AF9 inh: -2; FGF22 binding: 0; Wnt act: -2; SMARCA2 act: -2

Results for COc1ccc2c(c1)c(/C=N/Nc1nc3ccccc3[nH]1)c(C)n2C ?
MLL AF4-AF9 inh: 23; FGF22 binding: 0; Wnt act: 57*; SMARCA2 act: -8

Results for C[C@@H]1CCCCO[C@H](CN(C)CC2CC2)[C@H](C)CN([C@H](C)CO)C(=O)c2cc(NS(=O)(=O)c3ccc(F)cc3)ccc2O1 ?
MLL AF4-AF9 inh: 1
